Experimental data: PubChem BioAssay AID686978 (National Center for Advancing Translational Sciences (NCATS), 2013)
Where “and” joins values, the source holds several entries; their conditions need not be identical. Equal entries are not always repeated. Screen size: about 420,000 compounds; about 64,000 (15%) were called active. Another 27% or so got no clear call; they are omitted. Calls come from the whole dose curve; as a rule, active = well fitted inhibition curve with a large enough effect; inconclusive = small, poorly fitted or top-dose-only effect; inactive = flat fitted curve, though single readings scatter. Not all results are given here.

assay: qHTS for Inhibitors of human tyrosyl-DNA phosphodiesterase 1 (TDP1): qHTS in cells in absence of CPT; settings: DT40 Tdp1-/- hTDP1 cells, no CPT, ATP luminescence, 48 h; activity change, negative = growth inhibition: at 46.2 µM (top of the series); note: nearly all actives have a fitted effect of over 55% in size
Procedure, shortened: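 Luminescent ATP content (CellTiter-Glo) served as the growth readout. Knockout chicken DT40 cells expressing human TDP1 were exposed to compounds without camptothecin for a minimum 48 hr at 37 °C.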
% is set by controls: 0 for no effect and ±100 for the full control effect; potency is the fitted concentration of half-maximal effect.

SMILES	activity change, negative = growth inhibition	Potency
Cc1ccc(C(=O)NNC(=O)c2cccs2)cc1	-20% (inactive)	
COc1cccc(NC(=O)CC(c2ccc(OC(C)C)cc2)c2ccccc2OC)c1 (stereo not drawn)		11.6 µM (active)
Cc1ccc(C(=O)NC(C)C(c2cccs2)N2CCOCC2)cc1C (stereo not drawn)		18.4 µM (active)
CCOc1ccc(OCC)c(NC(=O)CN(c2ccc(C)cc2)S(=O)(=O)c2c(C)n[nH]c2C)c1		29.1 µM (active)
Cc1[nH]c2ccc(C(=O)N3CCN(C)CC3)cc2c1C	-6.28% (inactive)	
COc1ccc(-c2cc(C(=O)NC(C(=O)O)C(C)C)c(C)o2)cc1OC (stereo not drawn)	-6.53% (inactive)	
Cc1cc(OC(=O)c2ccc(OC(C)C)cc2)c([N+](=O)[O-])c(=O)[nH]1	-21.1% (inactive)	
COc1cc(NC(=O)COC(=O)c2cnc(C)cn2)c(C)cc1[N+](=O)[O-]	15.3% (inactive)	
COc1ccc(NS(=O)(=O)c2ccc(NC(C)=O)cc2)cc1OC		6.51 µM (active)
O=C1NC(Cc2ccccc2)c2nc3ccc(Br)cc3c(=O)n2-c2cc3ccccc3cc21 (stereo not drawn)		7.31 µM (active)
Cc1cc(C(C)(C)C)oc1C(=O)N(CC(=O)NC1CCCC1)Cc1ccc(Cl)cc1		14.1 µM (active)
O=c1o[nH]c(-c2ccccc2)c1N=Nc1c(F)cccc1Cl	-4.15% (inactive)	
S=c1[nH]nc(-c2cccnc2)n1/N=C/C(Cl)=C\c1ccccc1		23.1 µM (active)
COc1ccc(N(CC(=O)NC2CCCC2)C(=O)CS(=O)CC(=O)Nc2ccc3c(c2)OCO3)cc1 (stereo not drawn)	17.1% (inactive)	
COc1ccc(OC)c(CNC(=O)Cn2nc(C)c3c(C)n(-c4ccc(C)cc4)nc3c2=O)c1		16.4 µM (active)
COc1ccc(NC(=S)N2CCCC(CO)C2)c(OC)c1 (stereo not drawn)	1.5% (inactive)	
CC(=O)Nc1cccc(-c2cnc3ccccc3n2)c1	-14.1% (inactive)	
C=C(C)c1cccc(C(C)(C)NC(=O)NCCN(CC)CC)c1	0.602% (inactive)	
CS(=O)(=O)c1ccccc1C(=O)Nc1ccc2sccc2c1	14.5% (inactive)	
CCn1nnc(NC(=O)c2cc(Cl)c(OC)c(Cl)c2)n1	-21.1% (inactive)	
CCN(CC(=O)Nc1c(F)cccc1F)C(=O)c1ccc(S(=O)(=O)N2CCCCC2)cc1	-20.4% (inactive)	
Nc1ccc(Cl)c(S(=O)(=O)Nc2ccccc2Cl)c1	-16.2% (inactive)	
CCC(C)NC(=O)C1CCC(=O)N1Cc1ccc(C)cc1 (stereo not drawn)	4.13% (inactive)	

SMILES	activity change, negative = growth inhibition	Potency
CC(C)(C)n1c(=O)[nH]c2c(c1=O)CCC2	5.73% (inactive)	
COc1cc2ccccc2cc1C(=O)Nc1nc(C)c(C(C)=O)s1	-13.2% (inactive)	
COc1cc(NC(=O)CSc2nc3nc(C)c(Cc4ccc(C)cc4)c(C)n3n2)cc(OC)c1OC		10.3 µM (active)
Cc1ccc(S(=O)(=O)NC(=O)c2cccc(C)c2)cc1	0.889% (inactive)	
COc1ccc(C(=O)NCC(c2ccco2)N2CCc3ccccc32)cc1OC (stereo not drawn)		16.4 µM (active)
CCCCc1nc(NCc2ccccc2)c(C#N)c2c1CCCC2	-19.1% (inactive)	
COc1ccc(Cl)cc1NC(=O)CN(C)C(=O)c1cc2ccccc2cc1OC		18.4 µM (active)
Cc1ccc(S(=O)(=O)N2CCN(C(=O)COC(=O)CNC(=O)c3ccc(C(C)(C)C)cc3)CC2)c(C)c1	6.77% (inactive)	
Cc1cc(C)c2c(c1)c(C)cc1nnc(SCC(=O)NCc3ccco3)n12	-3.12% (inactive)	
COc1cc(C(=O)OC(C)C(=O)NCC2CCCCC2)cc(NC(=O)c2ccco2)c1OC (stereo not drawn)		20.6 µM (active)
C=CCc1ccccc1OCC(O)CN1CCN(CCO)CC1 (stereo not drawn)	20.7% (inactive)	
O=C(NCc1cccnc1)c1ccc2nc([C@@H]3O[C@H](CO)[C@H](O)[C@H](O)[C@H]3O)[nH]c2c1	-3.78% (inactive)	
CCC(C)CN1CCC(CO)(Cc2ccccc2Cl)CC1 (stereo not drawn)	-7.79% (inactive)	
Nc1ccn(CC(=O)N2CCN(c3ccccn3)CC2)c(=O)n1	-6.28% (inactive)	
O=C(O)c1ccccc1-c1cccc2nncn12	-7.8% (inactive)	
COc1ccc(S(=O)(=O)N2CCC(C(=O)NCCC(=O)NCCc3cccc(F)c3)CC2)cc1	-27% (inactive)	
O=[N+]([O-])c1cc(C(F)(F)F)ccc1NN=C1CCCC1	-18% (inactive)	
O=C(NCc1cccnc1)C(=O)Nc1nc(-c2ccccc2)cs1		inactive
COc1cc(NC(=S)NCc2ccco2)c(OC)cc1Cl	-6.81% (inactive)	
O=C(Nc1ccc(S(=O)(=O)NCC2CCCO2)cc1)c1ccc(F)cc1 (stereo not drawn)		16.4 µM (active)
Cc1ccc(S(=O)(=O)N2[C@@H](c3ccc(Br)cc3)C(C(=O)O)=C[C@H]2CC2CCCC2)cc1	-12.9% (inactive)	
CN1CCNC(=O)C1CC(=O)NCCC1=CCCCC1 (stereo not drawn)	2.56% (inactive)	
Cc1cc(C)nc(SCc2ccccc2C#N)n1	-0.525% (inactive)	

SMILES	activity change, negative = growth inhibition	Potency
CC(=O)c1ccc(N2CCN(c3nc4c(S(=O)(=O)c5ccccc5)nnn4c4ccc(Cl)cc34)CC2)cc1	-23.4% (inactive)	
CN(C)c1ccc(NC(=O)CSc2n[nH]c(-c3ccco3)n2)cc1	-11.6% (inactive)	
c1coc(CNc2ncnc3ccccc23)c1		12.6 µM (active) and 5.17 µM (active)
COc1ccc(S(=O)(=O)N2CCN(CC(=O)N3CCNC3=O)CC2)cc1OC	-5.83% (inactive)	
O=C(NCC1CCC(C(=O)O)CC1)OCc1ccccc1 (stereo not drawn)	-0.127% (inactive)	
COc1cc(C(C(=O)NC2CCCC2)N(C(=O)c2ccco2)c2ccccc2C(C)=O)cc(OC)c1OC (stereo not drawn)	-27.1% (inactive)	
CC(C)C(=O)Nc1oc(-c2ccccc2)cc1C#N	-16.5% (inactive)	
Cc1csc(-c2coc3cc(O[C@@H]4O[C@H](CO)[C@@H](O)[C@@H](O)[C@H]4O)ccc3c2=O)n1	1.27% [at 9.04 µM] (inactive)	
C#CC(CCN1CCCCC1)(OC)c1ccccc1 (stereo not drawn)	-0.836% (inactive)	
COc1ccc(-c2cn[nH]c2-c2ccc(OC)cc2)cc1	-22.1% (inactive)	
COCCN1C(=O)N[C@@H](CCc2ccccc2)[C@H](C(C)=O)[C@H]1C	-9.51% (inactive)	
O=C(CSc1ncnc2scc(-c3ccccc3)c12)NCc1ccc2c(c1)OCO2	4.66% (inactive)	
C#CCOCCOCCOCCNc1nc(N2CCN(C(=O)C([C@@H](C)O)n3cc([C@@H](N)CCCCN)nn3)CC2)nc(N2CCN(C(=O)[C@H](CCCCN)n3cc(CN)nn3)CC2)n1 (stereo partly drawn)	-15% (inactive)	
Cc1cccnc1NC(=O)CSc1nnc(COc2ccc(C(C)C)cc2)n1C	-9.74% (inactive)	
CCCn1c(SCC(N)=O)nnc1C(C)C	-8.78% (inactive)	
Cc1cccc(N(Cc2ccccc2)C(=O)c2cc(S(=O)(=O)N3CCOCC3)ccc2F)c1		18.4 µM (active)
Cc1[nH]c2ccccc2c1C(=O)CSCC(=O)O	-16.8% (inactive)	
Cc1ccc(OCC(=O)Nn2cnc3ccccc32)cc1	-10.1% (inactive)	
C[C@H]1CN([C@@H](C)CO)C(=O)c2cc(-c3cccc(F)c3)cnc2O[C@@H]1CN(C)S(C)(=O)=O	-5.26% (inactive)	
O=C(Nc1cccc(S(=O)(=O)NC2=NCCC2)c1)c1ccc(F)cc1F	-20.4% (inactive)	
O=C(Nc1cccnc1)c1ccc(Cl)cc1[N+](=O)[O-]	1.36% (inactive)	
CCCCCC(=O)Nc1ccc(-c2cn3cccnc3n2)cc1	-3.49% (inactive)	
